Rows were chosen to be rich in hits. Some 3.8% of all compounds tested hit in one or more screens of this group.
tim23-1 inh – tim23-1 yeast growth inhibition | actives 1.3% (n = 330,000) | AID 463212 | S. cerevisiae tim23-1 growth, BacTiter-Glo luminescence, 24 h | inhibition, % at 20 µM;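 active means growth inhibition of the mutant yeast at or above 50%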;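 further: temperature-sensitive mutant grown at 25 °C; plate controls were DMSO-treated mutant yeast for no effect and medium wells lacking yeast for full effect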
TIM10 inh – TIM10 yeast growth inhibition | S. cerevisiae TIM10 strain growth, BacTiter-Glo luminescence, 24 h | inhibition, % at 10 µM | actives 1.4% (n = 330,000) | AID 463195;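 active means inhibition of 40% or more at the single tested concentration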;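 further: wild-type TIM10 isogenic control strain grown at permissive 25 °C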
tim10-1 inh – tim10-1 yeast growth inhibition. S. cerevisiae tim10-1 ts strain growth, BacTiter-Glo, 24 h. inhibition, % at 20 µM. actives 2.2% (n = 330,000). AID 463190;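 active means inhibition of at least 40%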;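 further: mutant grown at 25 °C; 0% = DMSO wells with yeast and 100% = wells holding no yeast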
PfHsp90 yeast 2 – reduces growth (ATP signal) of yeast expressing P. falciparum Hsp90; S. cerevisiae expressing PfHsp90, BacTiter-Glo ATP, 48 h; yeast lacking PDR1 and PDR3 efflux regulators; inhibition, % at 9.4 µM; actives 0.32% (n = 310,000);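 active means every replicate shows inhibition above about 80%, whatever the replicate mean, limit read from the data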;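 further: 0% = DMSO neutral controls and 100% = 20 µM radicicol positive controls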
B2AR ag – human beta-2 adrenergic receptor agonism by FAP; P07550; Am2.2-beta2AR cells, FAP receptor internalization, flow cytometry; response, % (test concentration not listed); actives 0.43% (n = 340,000);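 active means response above a set limit, near 3 SD of response in nonfluorescent compounds, cut at about 42% in these data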
Target sequence (P07550 whole entry, looked up): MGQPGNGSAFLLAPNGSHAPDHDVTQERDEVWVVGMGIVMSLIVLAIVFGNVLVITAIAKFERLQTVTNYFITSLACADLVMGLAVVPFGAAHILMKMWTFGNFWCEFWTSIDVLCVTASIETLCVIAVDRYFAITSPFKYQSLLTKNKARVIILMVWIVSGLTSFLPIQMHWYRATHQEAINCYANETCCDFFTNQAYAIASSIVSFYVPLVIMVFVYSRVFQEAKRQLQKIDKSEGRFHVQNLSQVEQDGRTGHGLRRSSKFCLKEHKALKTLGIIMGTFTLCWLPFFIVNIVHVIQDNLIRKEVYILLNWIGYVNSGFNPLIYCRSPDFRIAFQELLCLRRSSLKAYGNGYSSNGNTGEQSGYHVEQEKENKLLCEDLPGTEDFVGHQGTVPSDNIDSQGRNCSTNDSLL
tim10-1 conf – tim10-1 yeast growth inhibition, confirmed. actives 56% (n = 7,400). shares compounds with tim10-1 inh. AID 463213. inhibition, % at 20 µM. S. cerevisiae tim10-1 ts strain growth, BacTiter-Glo, 24 h;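 active means inhibition of yeast growth at or above a set limit in either of two repeat tests at 20 µM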;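 further: tim10-1 mutant grown at permissive 25 °C to find synthetic lethal compounds; 0% = DMSO yeast wells and 100% = medium wells without yeast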
* hit, by the source's call; · = no result shown.

SMILES | tim23-1 inh | TIM10 inh | tim10-1 inh | PfHsp90 yeast 2 | B2AR ag | tim10-1 conf
O=C(COC(=O)/C=C/c1cc(Br)ccc1F)NC1CC1 | 22.4 | -5.5 | 12.6 | · | -1.2 | ·
COC(=O)C1=C(C)N(c2ccc(S(N)(=O)=O)cc2)C(=O)C1 | 13.8 | -1.5 | 7.0 | -3.1 | -6.1 | ·
CCN(Cc1ccccc1)S(=O)(=O)c1ccc(C(=O)N(CCCN(C)C)c2nc3c(C)c(C)ccc3s2)cc1 | 28.2 | 5.4 | 46.1* | 14.3 | 33.9 | -1.8
CC(/C=N/Nc1nc(C)cc(=O)[nH]1)=C\c1ccccc1 | 12.7 | 16.6 | 28.8 | · | -9.2 | ·
Cc1ccc(NC(=O)c2cc(-c3ccccc3)nn2-c2ccccc2)cc1 | 21.1 | 32.5 | 44.6* | 10.8 | 10.1 | 31.5*
O=c1oc2cc(O)ccc2s1 | -3.7 | -1.4 | -8.1 | 17.6 | 3.4 | ·
COc1ccc(C)cc1NS(=O)(=O)c1ccc(-c2cnc(C3CC3)o2)cc1 | 36.8 | -21.2 | 43.3* | -32.8 | 8.6 | 1.5
COc1ccc(COC(=O)Nc2cc3c(C(F)(F)F)nn(C)c3s2)cc1 | 12.3 | 14.4 | 43.8* | -2.7 | -2.3 | 26.2
Cc1cccc(C(=O)NCC(=O)NC2CCC(C)CC2)c1 (stereo not given) | -4.1 | -3.7 | -16.3 | · | -3.8 | ·
CCn1c(=O)n(C)c2c(=O)n(C)c(=O)n(C)c21 | · | · | · | · | 10.9 | ·
COc1cc(/C=C/c2ccc3cccc(O)c3n2)c(Br)cc1O | 47.5 | 37.4 | 46.6* | -77.6 | -176.7 | 46.0*
CN(C(=O)Cn1cccc1C1=NC(c2ccccc2)CO1)c1ccccc1 (stereo not given) | 29.9 | 20.9 | 41.6* | 0.0 | 6.4 | 17.8
CCN(CC)C(=S)NC(=O)c1ccc(OC)c(Br)c1 | 27.2 | 17.7 | 43.6* | -9.0 | 0.1 | 19.1
COCCN(C(=O)C1CC(=O)N(Cc2ccccc2)C1)c1nc(-c2ccc([N+](=O)[O-])cc2)cs1 (stereo not given) | 22.6 | 10.3 | 11.4 | -33.6 | 13.3 | ·
Cc1n[nH]c2c([N+](=O)[O-])c(=O)[nH]c(=O)n12 | · | · | · | -9.5 | 2.3 | ·
CSCSC1=C(C#N)C(c2ccc(Cl)cc2)C(C(C)=O)=C(C)N1 (stereo not given) | 23.6 | 18.3 | 4.3 | · | · | ·
CC1(C)Cc2c(cnn2-c2ccccc2)-c2c1c1ccccc1n2CC(O)CBr (stereo not given) | 30.6 | 12.6 | 21.2 | -17.4 | 9.3 | ·
CC(O)/C=C/c1ccc2ccccc2n1 (stereo not given) | 34.9 | 13.1 | 48.7* | 3.8 | 1.0 | 35.4*
CCCC(=O)N1CCN(c2ccc(NC(=O)c3ccc([N+](=O)[O-])o3)cc2)CC1 | · | · | · | -23.1 | 17.5 | ·
S=c1nc(-c2ccccc2)[nH]c2ccc(Br)cc12 | 25.6 | 37.2 | 42.9* | -13.6 | 0.3 | 15.4
COc1ccc(C2(C(=O)N3CCC(n4nc(-c5ccccc5)oc4=O)CC3)CC2)cc1 | 38.3 | 14.3 | 41.3* | 36.3 | -5.4 | 14.8
C=CCN1C(=O)C(O)(CC(=O)c2ccc(-n3cccc3)cc2)c2ccccc21 (stereo not given) | 38.9 | 29.4 | 43.1* | -7.5 | -1.5 | 36.2*
O=C(O)C1C2OC(C(Br)C2Br)C1C(=O)O (stereo not given) | · | · | · | 18.6 | -4.2 | ·
Cc1ccc2sc(N(CCN(C)C)C(=O)c3ccc(S(=O)(=O)N4CC(C)OC(C)C4)cc3)nc2c1C (stereo not given) | 26.5 | 28.6 | 40.3* | -29.9 | 3.4 | 24.1
CCN1C[C@@H]2[C@@H]3C(=O)N(C)C(=O)[C@@H]3[C@](Cc3ccccc3)(C1=O)N2C(=O)c1ccc(Cl)c(Cl)c1 | · | · | · | 17.8 | -4.4 | ·
SMILES | tim23-1 inh | TIM10 inh | tim10-1 inh | PfHsp90 yeast 2 | B2AR ag | tim10-1 conf
Cc1nnc(SCc2cc(=O)oc3ccc4ccccc4c23)n1Cc1ccccc1 | 44.1 | 14.6 | 46.4* | 2.9 | -17.9 | 24.2
C/C(=N\NC(=S)Nc1ccc(C)cc1)c1cccc(N)c1 | 1.5 | 36.3 | 41.7* | -18.8 | -0.2 | 21.2
CC(=O)c1ccc(Sc2nnnn2-c2ccccc2)c([N+](=O)[O-])c1 | 46.2 | 16.5 | 45.6* | -9.5 | -14.6 | 30.7
CC(C)(C)NS(=O)(=O)c1ccc(Oc2ncc(C(F)(F)F)cc2Cl)cc1 | 33.6 | 30.2 | 40.7* | -34.8 | -12.6 | 38.2*
CC(C)CC1Nc2ncnc(N3CCN(c4ccccc4)CC3)c2N(Cc2ccccc2)C1=O (stereo not given) | 37.5 | 14.1 | 27.1 | -13.2 | 5.3 | ·
O=[N+]([O-])c1ccc(N2CCc3ccccc3C2)cc1 | 34.6 | 35.3 | 55.3* | -19.2 | 5.5 | 42.8*
CC(=O)c1cccc(NC(=O)/C=C/c2ccc(S(=O)(=O)N3CCOCC3)cc2)c1 | 12.3 | 2.2 | 11.3 | -5.6 | 12.6 | ·
CCC(C)NS(=O)(=O)c1ccc(NC(=O)c2ccc([N+](=O)[O-])cc2Cl)cc1 (stereo not given) | 30.9 | 25.4 | 46.3* | 12.5 | -8.8 | 30.5*
CC1CC(C)CN(C(=O)COC(=O)c2ccc(Cl)nc2)C1 (stereo not given) | -2.1 | 3.4 | -1.9 | 2.5 | 5.3 | ·
Cc1ccc(CNS(=O)(=O)c2ccc(-c3cnc(C4CC4)o3)cc2)cc1 | 45.4 | 27.6 | 26.6 | 24.9 | 0.4 | ·
CC1CC(C)CN(S(=O)(=O)c2ccc3c(c2)CC(=O)N3)C1 (stereo not given) | 8.4 | 5.2 | 12.8 | -1.4 | 8.9 | ·
COc1ccc(-c2sc3ccc(N4CCOCC4)cc3c2C#CC2(O)CCCCC2)cc1 | 26.5 | 10.5 | 22.0 | -4.2 | 4.8 | ·
Cc1ccccc1-c1nc(CS(=O)CC(=O)NCCc2ccc(Cl)cc2)c(C)o1 (stereo not given) | 26.5 | 6.5 | 44.0* | 3.0 | -0.2 | -6.8
N#C/C(=C\c1ccc(N2CCOCC2)c([N+](=O)[O-])c1)c1nc2ccccc2[nH]1 | 24.0 | 25.3 | 9.0 | 4.1 | 1.0 | ·
Cc1ccc(NC(=O)c2ccc([N+](=O)[O-])s2)cc1S(=O)(=O)N1CCOCC1 | 8.6 | 10.2 | -8.1 | -2.2 | 10.9 | ·
Cc1ccccc1CN1C(=O)/C(=C\c2ccc(C(=O)NCCN3CCOCC3)cc2)Sc2ccccc21 | 25.0 | 16.7 | 44.7* | 6.6 | 9.0 | -7.0
CCCOC(=O)c1ccc(NC(=O)c2c(Cl)ccc(Cl)c2OC)cc1 | 45.2 | 14.7 | 48.0* | -55.2 | 4.5 | 32.2*
CCN(Cc1ccccc1)C(c1ccc(C)cc1)c1nnnn1C(C)(C)C (stereo not given) | 23.5 | 12.2 | 29.0 | -21.4 | 6.5 | ·
Cc1ccc(NS(=O)(=O)c2ccc(-c3cnc(C4CC4)o3)cc2)cc1 | 26.8 | -14.6 | 40.4* | -8.4 | -5.2 | -10.6
Cc1ccc(CN2CCSc3ccc(C(=O)NC4CCCC4)cc32)cc1 | -3.1 | 4.9 | -1.6 | 9.8 | 2.8 | ·
S=c1sscc1-c1ccccc1 | · | · | · | 6.2 | 3.8 | ·
O=C(Cc1ccc(Br)cc1)Nc1ccc2[nH]ncc2c1 | 5.7 | 4.0 | -20.3 | 11.7 | -1.6 | ·
Cc1cccc(CN2C(=O)/C(=C\c3ccc(C(=O)NCCN4CCOCC4)cc3)Sc3ccccc32)c1 | 35.0 | 10.5 | 42.0* | 41.1 | 45.9* | 9.7
O=C(c1ccc(O)cc1)c1ccc(O)cc1O | -3.1 | -9.3 | -4.6 | -11.6 | -1.4 | ·
CC1CCN(Cc2nnnn2-c2ccc(Cl)cc2)CC1 | 49.5 | 17.3 | 56.5* | -2.2 | -11.3 | 36.8*
Cn1nc(-c2ccccc2)cc1NC(=O)Nc1ccc(C(C)(C)C)cc1 | 39.5 | 25.9 | 40.6* | -10.9 | 15.2 | 38.7*
CCCOc1ccc(N2C(=O)CC(N3CCOCC3)C2=O)cc1 (stereo not given) | 17.0 | 15.9 | -1.5 | 23.6 | -5.9 | ·
